Screening data from PubChem BioAssay.
The list is not random: actives were taken first. Their share in the collection is about 3.4%.
EWS-Fli block: blocks EWS/Fli oncoprotein-driven transcription; A673 NR0B1-luciferase reporter, viability-normalised; inhibition, % at 12.6 µM; 350,000 compounds, 0.67% hits; AID 651661;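 active = mean inhibition of at least 50% after viability correction, with every replicate also passing that limit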;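 also: firefly luciferase signal divided by Alamar Blue viability fluorescence both relative to DMSO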
SIRT5 inh: blocks human SIRT5 desuccinylation of peptide. Q9NXA8. Purified SirT5, succinyl-peptide AMC, trypsin-coupled fluorescence. inhibition, % at 15 µM. 330,000 compounds, 1.1% hits. AID 652115; in the data active = inhibition above about 15%
Target sequence (Q9NXA8 whole entry, looked up): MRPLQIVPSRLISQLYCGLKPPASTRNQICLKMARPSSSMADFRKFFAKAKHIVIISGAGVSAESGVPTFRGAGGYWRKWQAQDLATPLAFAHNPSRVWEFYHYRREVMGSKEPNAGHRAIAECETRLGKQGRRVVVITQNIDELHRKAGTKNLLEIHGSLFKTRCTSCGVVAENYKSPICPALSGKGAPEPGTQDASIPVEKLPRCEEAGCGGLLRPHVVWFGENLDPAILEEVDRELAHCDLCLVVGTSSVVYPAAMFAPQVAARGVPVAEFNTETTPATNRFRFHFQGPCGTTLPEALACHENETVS
rRNA inh HTS: inhibits bacterial ribosomal RNA function over humanized ribosomes; E. coli WT GFP vs humanized-ribosome RFP mutants, fluorescence, 24 h; stronger effect = lower value; DMSO median 0, no signal -100; GFP signal change (wild-type ribosome), % (test concentration not listed); 350,000 compounds, 1.6% hits;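 active = significant combined selectivity score with lowered wild-type GFP, culture density cut under 30%, mutant RFP and density less affected; inactive = any of these conditions unmet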
PAX8 reporter: inhibitors of PAX8 transcriptional activity in RMG-I cells | inhibition, % at 12.6 µM | RMG-I TPO-luciferase reporter, SteadyGlo, 24 h | AID 652154 | 360,000 compounds, 1.2% hits;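 active = mean replicate inhibition at least 60% with every replicate also reaching 60%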;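 also: luciferase light reporting Pax8 driven TPO promoter activity; plate controls were median of neutral control wells for no effect and mitoxantrone controls for full effect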
LGR2 inh: blocks bursicon-induced cAMP signaling via Drosophila LGR2; HEK293 LGR2, CRE-luciferase, bursicon-stimulated, 4 h; inhibition, % at 9.99 µM; 380,000 compounds, 0.35% hits;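 active = drop in luminescence signal, shown as inhibition above about 50% in the replicate tests, limit read from the data, passing the limit was not always enough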;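 also: agonist challenge used bursicon conditioned medium at about half maximal strength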
PGC1a acetyl inh: lowers PGC1a acetylation signal in U2OS cells | 350,000 compounds, 0.17% hits | inhibition, % at 15.6 µM | AlphaScreen anti-acetyl-lysine; with virally co-expressed GCN5 acetyltransferase;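 active = every replicate shows inhibition of at least 40%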;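 also: 0% = neutral control wells and 100% = positive control wells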
* hit, by the source's call; ? = inconclusive; nt = no result given.

SMILES | EWS-Fli block | SIRT5 inh | rRNA inh HTS | PAX8 reporter | LGR2 inh | PGC1a acetyl inh
CC(C)c1cc(C(C)C)c(S(=O)(=O)N2CCNCC2)c(C(C)C)c1 | 8 | -2 | -44* | 13 | 1 | -25
Cc1ccccc1-c1ccccc1[C@@H]1[C@@H](C#N)N(C(=O)c2ccccc2)[C@H]1CO | -2 | -5 | -7 | nt | -10 | -9
C[C@@H]1CN([C@H](C)CO)C(=O)c2cccc(NC(=O)C3CCCCC3)c2O[C@@H]1CN(C)CC1CC1 | -9 | 21* | 2 | nt | 2 | 9
COc1cnn(-c2ccc(C)cc2)c(=O)c1SCc1ccccc1 | nt | nt | nt | nt | -37 | -2
COc1ccc(NC(=O)CSc2nnc3ccc(-c4cccnc4)nn23)cc1 | -7 | 2 | 0 | 0 | -11 | nt
C[C@H](CO)N1C[C@H](C)[C@@H](CN(C)C)Oc2ccc(NC(=O)CCC(F)(F)F)cc2C1=O | -2 | -2 | -2 | -19 | 4 | 9
Cc1ccc2c(c1)C(=O)N1[C@H]3c4cc(C)ccc4OC[C@@H]3[C@H](c3ccccc3)[C@]1(C)C(=O)N2 | 49 | -8 | 14 | 26 | 5 | nt
O=C(NC(=O)c1ccccc1F)OCc1ccc(Cl)cc1Cl | -22 | -2 | -40* | 11 | -67 | nt
CC1(C)CCN2CCC(C)(C)c3c(O)ccc1c32 | 33 | 1 | 15 | 84* | 8 | nt
C[C@@H]1CN([C@@H](C)CO)S(=O)(=O)c2ccc(C#Cc3ccccc3F)cc2O[C@H]1CN(C)C(=O)Cc1ccccc1 | 37 | 2 | 1 | 92* | 11 | 10
Cc1cccc(CNc2ncnc3ccc(-c4cccnc4)cc23)c1 | 12 | 1 | -41 | -3 | -46 | -8
Cc1nnc(-c2ccc(Cl)cc2)nc1NCCN(C)C | -14 | 18* | 17 | 3 | 13 | nt
COC(=O)c1ccc(-n2nnnc2SC)cc1 | nt | nt | nt | nt | nt | -5
S=C(NCCCN1CCOCC1)Nc1cccc(-c2nnc3n2CCCCC3)c1 | -9 | 16* | 15 | 13 | 14 | nt
Cc1[nH][nH]c(=O)c1C(c1cc([N+](=O)[O-])ccc1O)c1c(C)[nH][nH]c1=O | 20 | 26* | 3 | 24 | -2 | nt
CC(C)NC(=O)NCC[C@H]1CC[C@@H](NC(=O)CCN2CCCCC2)[C@H](CO)O1 | nt | 3 | 3 | nt | -6 | -3
Cc1ccc(C(=O)O/N=C(\N)c2ccccn2)c(Cl)c1 | 86* | 4 | -8 | 105* | 103* | nt
COc1ccc(NC(=O)Nc2ccc3c(c2)C(=O)N([C@@H](C)CO)C[C@H](C)[C@@H](CN(C)Cc2ccc(C(F)(F)F)cc2)OCCCC[C@@H](C)O3)cc1 | 9 | 3 | -3 | 69* | 0 | 2
CC(C)NC(=O)N(C)C[C@H]1Oc2cc(C#C[C@H](C)O)ccc2S(=O)(=O)N([C@@H](C)CO)C[C@@H]1C | -8 | 0 | 3 | -21 | 0 | 7
COc1ccc(S(=O)(=O)N(C)C[C@H]2Oc3c(NC(=O)Nc4ccc(C(F)(F)F)cc4)cccc3C(=O)N([C@@H](C)CO)C[C@H]2C)cc1 | 15 | 7 | 2 | 106* | -9 | 4
Cc1ccc(-n2[nH]c(=O)c3cccnc32)cc1 | nt | nt | nt | -15 | nt | nt
C[C@H](CO)N1C[C@H](C)[C@H](CN(C)CC2CCCCC2)Oc2ccc(NS(=O)(=O)c3ccc(F)cc3)cc2CC1=O | -2 | 10 | 2 | 1 | 23 | 1
CCC(=O)N1CC2(C1)[C@H](c1ccc(-c3cccc(F)c3)cc1)[C@H](CO)N2CC1CC1 | 0 | nt | -4 | 11 | 1 | -6
O=C(O)c1cccc(NN=C2c3ccccc3-c3ccccc32)c1 | 10 | 6 | -53* | -8 | -8 | -9
CNC[C@@H]1OCCCC[C@@H](C)Oc2ccc(NS(=O)(=O)c3ccc(OC)cc3)cc2C(=O)N([C@@H](C)CO)C[C@H]1C | 3 | nt | 4 | -17 | 11 | -9
SMILES | EWS-Fli block | SIRT5 inh | rRNA inh HTS | PAX8 reporter | LGR2 inh | PGC1a acetyl inh
CC1CC1C(=O)OCC(=O)Nc1ccc(N=Nc2ccccc2)cc1 (centres undefined) | -60 | -2 | -18* | -231 | -101 | nt
Cc1nc2ccccc2n2c(-c3ccccc3)c3c(=O)n(C)c(=O)n(C)c3c12 | nt | 0 | -34* | 32 | -10 | 6
COc1ccccc1C(CCNCc1ccccc1)c1ccc(OC(C)C)cc1 (centres undefined) | 22 | -1 | -49 | 2 | 4 | 3
CC(C)CC#Cc1ccc2c(c1)O[C@H](CN(C)C(=O)C1CCCCC1)[C@@H](C)CN([C@@H](C)CO)S2(=O)=O | 24 | 27* | -4 | nt | 6 | 35
O=C(N/N=C/c1ccc(Cl)c([N+](=O)[O-])c1)c1cc(-c2ccc3c4c(cccc24)CC3)n[nH]1 | 24 | -3 | 3 | 97* | 2 | -7
C=C1C(=O)c2sccc2C(c2ccc(OC)c(OC)c2)C1COC(C)=O (centres undefined) | 77* | -2 | -25* | 115* | 106* | nt
CC(C)NC(=O)N[C@H]1CC[C@@H](CCNS(=O)(=O)Cc2ccccc2)O[C@@H]1CO | -6 | 1 | 0 | -12 | -4 | -2
O=C(CCl)N(c1ccccc1)c1ccccc1 | 40 | 0 | 6 | ? | 12 | nt
O=S(=O)(N[C@@H]1CC[C@H](CCn2cc(-c3ccccn3)nn2)O[C@@H]1CO)c1cccc(F)c1 | -1 | -6 | -3 | 0 | 4 | -10
O=C(NCCC1CCCCN1S(=O)(=O)c1ccc(Cl)cc1)C(=O)NCc1ccncc1 (centres undefined) | 11 | -3 | -8 | 97* | -2 | 14
COc1cccc(/C=N/Nc2nc(Nc3ccc([N+](=O)[O-])cc3)nc(N3CCCC3)n2)c1O | 12 | 1 | 2 | 95* | 28 | 4
C=CCNC(=O)c1ccccc1NC(=O)c1ccc(Cl)c(S(=O)(=O)Nc2ccccc2)c1 | nt | 2 | -36* | nt | -1 | nt
O=C(C[C@@H]1C=C[C@H](NC(=O)c2ccccc2)[C@@H](CO)O1)NCc1ccncn1 | 6 | 1 | 4 | 7 | -4 | -3
CCOc1ccc2cc(C#N)c(SCC(=O)N3CCC(C)CC3)nc2c1 | nt | nt | nt | 16 | nt | -1
COCC(=O)N1CC2(C1)CN(Cc1cccc(OC)c1)[C@H](CO)c1[nH]c3cc(OC)ccc3c12 | 4 | nt | 1 | nt | 2 | 3
C=CCNC(=O)[C@H]1[C@@H]2C(=O)O[C@@H](c3ccccc3)[C@@H](c3ccccc3)N2[C@@H](c2ccccc2OCCO)[C@]12C(=O)Nc1ccc(C#CC3(O)CCCCCC3)cc12 | 21 | 17* | nt | 99* | nt | nt
COc1ccc(S(=O)(=O)Nc2ccc3c(c2)C(=O)N([C@@H](C)CO)C[C@@H](C)[C@@H](CN(C)S(=O)(=O)c2ccc(Cl)cc2)OCCCC[C@@H](C)O3)cc1 | 4 | 15* | -2 | 69* | 19 | -14
CCOc1ccccc1NC(=S)N(CCC(C)C)C1CCN(C(C)=O)CC1 | 11 | 19* | 1 | -12 | -10 | -1
CCCC#Cc1ccc2c(c1)O[C@H](CN(C)C(=O)Nc1ccc(OC)cc1)[C@H](C)CN([C@H](C)CO)S2(=O)=O | 24 | 4 | -5 | nt | 17 | -22
